Compound activity: PubChem BioAssay, Broad Institute
esBAF inh: inhibitors of esBAF chromatin remodeling in mouse ES cells; Bmi1-luciferase knock-in reporter, 24 h; 100% = twice the neutral-well signal; reporter increase, % at 12.5 µM; 2% of 350,000 active; in the data active = activation above about 40%; inconclusive = no clear call, values can overlap the other calls;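 also: 0% = median of the plate's neutral control wells and 100% = double that signal; a rise in the Bmi1 reporter signal indicates esBAF inhibition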
HSF1 activator: increases HSF-1 driven luciferase reporter signal; NIH3T3-HGL HSF-1 luciferase reporter, MG132, 8 h; 100% = twice DMSO control signal; activation, % at 9 µM; 1.7% of 300,000 active;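 active = mean replicate activation of at least 50% with a set share of replicates each reaching 50%; inconclusive = only one of those two conditions met; inactive = mean below 50% and too few replicates reaching it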;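 also: 0% = median of the neutral control wells and 100% = twice that signal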
MITF TRPM1 HTS: increases MITF-driven TRPM1 promoter luciferase signal. SK-MEL-5 TRPM1-promoter luciferase, 24 h; % of positive control, neutral wells = 0. activation, % at 12.5 µM. 0.75% of 300,000 active. AID 588334;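 active = mean activation of at least 80% with every replicate also reaching 80%; inconclusive = mean reaches 80% but some replicate falls short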;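 also: 0% = neutral control wells and 100% = parthenolide positive control wells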
HSF1 inh: HSF1 inhibition; NIH3T3-HGL HSE-luciferase, MG132-induced, luminescence 8 h; stronger effect = lower value; activity change, negative = inhibition, % at 7.5 µM (by protocol); 0.77% of 300,000 active; AID 2098;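 active = more than half of replicate wells show activity change below -50%, luminescence cut by over half; inconclusive = some wells, but at most half, below -50%; inactive = no replicate well below -50%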;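 also: luciferase reports HSF-1 transcriptional activity via heat shock element; 0% = median of DMSO wells and -100% = zero luminescence signal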
Wnt bcat act: activators of Wnt/beta-catenin signaling; AID 743398; 1.2% of 300,000 active; Wnt/beta-catenin reporter cell assay, activator, plate reader; activation, % at 9.35 µM; in the data active = activation above about 30%, passing the limit was not always enough; inconclusive = no clear call, values can overlap the other calls;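 also: 0% = neutral control wells and 100% = positive control wells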
esBAF Ring1 qPCR: esBAF inhibition confirmed by Ring1 de-repression | mouse ESC E14, Ring1 mRNA RT-qPCR fold change | fold change at 33 µM | AID 743176 | 550 tested, under 10 active | shares compounds with esBAF inh;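 active = Ring1 gene expression raised more than 2-fold over untreated cells in both replicates at either tested dose; inconclusive = only one replicate above 2-fold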;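 also: Ring1 transcript normalised to actin housekeeping signal by TaqMan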
Fgf4 repress: represses Fgf4 in mouse ESCs, confirming esBAF inhibition; Fgf4 expression fold change at 33 µM; 4% of 550 active; mouse ESC E14, Fgf4 mRNA qPCR fold change; stronger effect = lower value; AID 743177; shares compounds with esBAF inh;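 active = Fgf4 expression under 0.8 fold of control in both repeat measurements at one or both tested doses; inconclusive = under 0.8 fold in just a single repeat measurement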;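 also: Fgf4 transcript normalised to actin in duplex TaqMan qPCR; cells exposed to compound for 24 h before lysis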
esBAF Bmi1 qPCR: confirmation of esBAF inhibitors: Bmi1 de-repression in mouse ESCs. 550 tested, under 10 active. fold change at 33 µM. mouse ESE14 ES cells, Bmi1 mRNA qPCR fold; stronger effect = higher value. shares compounds with esBAF inh. AID 743180;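 active = Bmi1 expression fold change above 6 at either tested concentration, seen in replicate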;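 also: higher fold means more Bmi1 de-repression and stronger esBAF inhibition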
A549 tox SP: kills or reduces viability of A549 cells | shares compounds with esBAF inh | A549 cytotoxicity, plate reader | cell viability change % (negative = cytotoxic), % at 25 µM, hits read low | 550 tested, under 10 active | AID 743188; call rule not given here
HepG2 tox SP: kills or reduces viability of HepG2 cells. shares compounds with esBAF inh. HepG2 cytotoxicity, plate reader; stronger effect = lower value. activity change, negative = inhibition, % at 25 µM. 4% of 550 active; in the data active = activity change below about -50%
HEK293 tox SP: kills or reduces viability of HEK293 cells; shares compounds with esBAF inh; 3% of 550 active; activity change, negative = inhibition, % at 25 µM, hits read low; HEK293 cytotoxicity, plate reader; AID 743190; in the data active = activity change below about -38%, passing the limit was not always enough
Active calls of the source: *; ? = inconclusive; . = no result shown. A selection: hits, their analogues and other compounds. The true share with any hit is near 3.8%.

SMILES	esBAF inh	HSF1 activator	MITF TRPM1 HTS	HSF1 inh	Wnt bcat act	esBAF Ring1 qPCR	Fgf4 repress	esBAF Bmi1 qPCR	A549 tox SP	HepG2 tox SP	HEK293 tox SP
COc1ccc(-c2cc(C(=O)O)c(C)o2)cc1OC	-2	-66	-38	-61*	-3	.	.	.	.	.	.
Cc1ccc(Nc2cccccc2=O)cc1	55*	?	?	35	26	1.1	1.1	1.8	-5	-21	-9
CCNC(=S)N/N=C/c1cn(Cc2ccc(F)cc2)c2ccccc12	.	36	17	20	8	.	.	.	.	.	.
Cc1ccc(C)c(NC(=S)NNC(=O)c2ccc(Br)o2)c1	22	33	16	14	.	.	.	.	.	.	.
C[C@@H](NC(=O)N(C)C[C@@H]1OCc2ccccc2-c2c(n(C)c3ccccc23)C(=O)N([C@@H](C)CO)C[C@@H]1C)c1ccccc1	-6	.	.	.	.	.	.	.	.	.	.
C=CCn1c(-c2cccs2)nc2ccccc21	21	.	19	.	-2	.	.	.	.	.	.
O=C(NC1CCCCC1)c1ccc2ccccc2c1O	83*	.	.	.	0	1.1	0.73*	1.9	-13	9	-50*
CCCC#Cc1cnc2c(c1)C(=O)N([C@H](C)CO)C[C@H](C)[C@H](CN(C)Cc1ccc(C(=O)O)cc1)O2	-9	.	.	.	.	.	.	.	.	.	.
O=C(COc1ccc(Cl)cc1Cl)NC1CC1	.	.	.	.	-1	.	.	.	.	.	.
COc1ccc(OC(=O)Nc2ccccc2)cc1	14	33	?	22	.	.	.	.	.	.	.
Cc1ccc(OCc2cc(C(=O)N(C)CCc3ccccn3)no2)cc1C	87*	28	73	13	22	1	1	1.2	-6	-23	-12
Cc1ccc(CNC(=O)C2CCC(=O)N(CCc3ccc(Cl)cc3)C2)cc1 (configuration not stated)	56*	21	75	19	8	1.2	0.93	1.7	-5	3	2
Cc1noc(C)c1NC(=O)Nc1cccc2c1O[C@H](CN(C)C(=O)Nc1cccc3ccccc13)[C@@H](C)CN([C@H](C)CO)C2=O	-5	.	.	.	.	.	.	.	.	.	.
O=C(CCCc1ccccn1)c1ccc(-c2ccccc2)cc1	55*	.	?	.	-3	1.2	?	1.8	-5	-14	-6
O=C(NCCNc1ccccc1[N+](=O)[O-])c1cc(F)c(F)cc1Cl	36	37	.	21	3	.	.	.	.	.	.
CCCC(=O)Nc1nnc(-c2ccco2)s1	22	.	63	.	3	.	.	.	.	.	.
CN(Cc1nccs1)C(=O)c1ccc2nc(Cc3ccccc3F)oc2c1	67*	45	113*	29	26	1.2	0.94	1.4	-6	-18	-12
Cc1ccccc1C(=O)Oc1ccc(Sc2ccc(O)cc2)cc1	11	28	.	0	6	.	.	.	.	.	.
Cc1ccc(OCc2cc(C(=O)NC(C)Cc3cccnc3)no2)cc1C (configuration not stated)	72*	8	63	18	18	1.1	1	1.9	0	-12	-11
C[C@@H]1CCCCO[C@@H](CN(C)C)[C@@H](C)CN([C@@H](C)CO)C(=O)c2cc(NC(=O)C3CCCCC3)ccc2O1	-5	.	.	.	.	.	.	.	.	.	.
COc1ccccc1-c1ccc2n(c1=O)C[C@H]1[C@H](CO)[C@@H](C(=O)NC3CCC3)N(C(=O)C3CCC3)[C@@H]21	-4	.	.	.	.	.	.	.	.	.	.
Cc1sc(NC(=O)c2cccs2)nc1-c1ccccc1	64*	48	.	19	47*	2.5*	0.96	2.5	-5	12	10
C=CCNc1nc(-c2ccc(O)c(C(N)=O)c2)cs1	59*	8	55	0	-3	1.2	1	1.3	-7	-36	-6
CC(NCCc1ccc(S(N)(=O)=O)cc1)C(=O)NCCc1ccc(F)cc1 (configuration not stated)	2	-18	6	-4	0	.	.	.	.	.	.
Cc1ccc(NC2(C(F)(F)F)N=C(c3ccccc3)NC2=O)nc1 (configuration not stated)	.	18	-1	1	14	.	.	.	.	.	.
SMILES	esBAF inh	HSF1 activator	MITF TRPM1 HTS	HSF1 inh	Wnt bcat act	esBAF Ring1 qPCR	Fgf4 repress	esBAF Bmi1 qPCR	A549 tox SP	HepG2 tox SP	HEK293 tox SP
COc1ccc(C(=O)NC(=S)NNC(=O)c2ccncc2)cc1Br	10	.	-8	.	-4	.	.	.	.	.	.
CN(Cc1ccccn1)C(=O)c1cc(COc2ccc(F)c(F)c2)on1	73*	.	.	.	2	1.1	0.97	1.1	-13	-13	-16
O=C(C[C@@H]1CC[C@H](NC(=O)c2ccccc2)[C@H](CO)O1)Nc1ccc(-c2ccccc2)cc1	13	.	.	.	.	.	.	.	.	.	.
CCc1ccccc1NC(=O)c1cc(-c2cccc(O)c2)on1	79*	-5	.	9	21	1.2	?	1.2	-17	-11	-18
CC(C)(C)c1[nH]nc2c1C(C1C=CCCC1)C(C#N)=C(N)O2 (configuration not stated)	3	7	.	11	.	.	.	.	.	.	.
COCC(=O)N(C)C[C@H]1Oc2cc(C#CCN(C)C)ccc2S(=O)(=O)N([C@H](C)CO)C[C@@H]1C	1	.	.	.	.	.	.	.	.	.	.
O=c1sc(N2CCN(c3ccc(F)cc3)CC2)nc2ccsc12	62*	39	.	14	26	1.3	0.94	1.6	3	-13	-9
COc1ccc(-c2cc(C(=O)N3CCN(c4ccccc4)CC3)no2)cc1	60*	19	55	9	-3	1.3	0.93	1.6	4	34	-9
Clc1ccc(-c2cn3cccnc3n2)cc1Cl	73*	1	59	8	17	1	1.3	0.92	12	-25	3
CCC(=O)N1[C@H](CO)[C@H](c2ccc(C3=CCCC3)cc2)[C@@H]1CNC(=O)CN(C)C	4	.	.	.	.	.	.	.	.	.	.
Clc1ccc(-c2nnc(-c3cccc4ccccc34)o2)cc1	71*	.	26	.	39*	1.3	1	1.6	-6	45	-6
CCc1c(C(=O)OCc2ccccc2)[nH]c(C)c1C	53*	35	59	10	0	1	0.89	2.2	-5	-25	-6
